Compounds with a hit are over-represented: about 15% of the library has one in this group of screens.
Sm TGR block – qHTS Assay for the Inhibitors of Schistosoma Mansoni Peroxiredoxins | Potency, µM (highest dose often 114 µM), without a hit: at the highest dose activity change, negative = inhibition, actives largely listed as inhibitors | purified TGR, DTNB reduction, TNB absorbance 405 nm | Schistosoma mansoni thioredoxin glutathione reductase (TGR), Q962Y6 | 3% of 360,000 active; note: potency is the fitted concentration of half-maximal effect; % is set by controls: 0 for no effect and ±100 for the full control effect; nearly all actives have a fitted effect of over 60% in size
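Kinetic colorimetric format: TGR-catalysed, NADPH-driven DTNB reduction monitored via TNB absorbance. Enzyme dispensed at 20 nM; compound exposure 15 min at room temperature before reaction start.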
HCMV inh – qHTS Assay for inhibitors of the human cytomegalovirus (HCMV). HFF cells, HCMV-luciferase reporter, 72 h; stronger effect = lower value. activity change, negative = inhibition, % at 57.5 µM. 4.5% of 410,000 active. AID 1259415, 2018; in the data active = activity change below about -60%; inconclusive = no clear call, values can overlap the other calls; inactive = above about -39%; note: % is set by controls: 0 for no effect and ±100 for the full control effect
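Two compound doses tested in HFFs infected with HCMV-luciferase, MOI 1 PFU/cell, 72 h at 37C. Lysate luminescence read with OneGlo; data normalized against buffer-only and 10uM Salinomycin inhibitor controls.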
SARS PLP yeast – qHTS of Yeast-based Assay for SARS-CoV PLP; S. cerevisiae expressing SARS-CoV PLpro, growth rescue; Potency, µM (titrated, usually from 32.9 µM), inactives show top-dose activity, positive = growth rescue, usual class: activators; 0.19% of 330,000 active; calls by dose curve; note: potency is the fitted concentration of half-maximal effect; 0% is about no effect; nearly all actives have a fitted effect of over 55% in size
Pf growth 96h – Primary qHTS for delayed death inhibitors of the malarial parasite plastid, 96 hour incubation; Potency, µM (doses to about 28.7 µM), for inactives: at the highest dose activity change, negative = inhibition, usual class: inhibitors; 6.9% of 320,000 active; P. falciparum luciferase reporter growth, 96 h; note: potency is the fitted concentration of half-maximal effect; % is set by controls: 0 for no effect and ±100 for the full control effect
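Erythrocytes infected with luciferase-expressing P. falciparum were dispensed at 2% hematocrit and 0.05% parasitemia (final), then incubated with compounds 96 hours at 37 C in 5% CO2. Luminescence after detection reagent addition reported growth.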
HCV inhibitor – qHTS Assay for Inhibitors of Hepatitis C Virus (HCV). Huh7.5.1 HCVcc-Cre infection, luciferase reporter, 44 h. Potency, µM (highest dose often 41.8 µM), for the others: top-dose activity change, negative = inhibition, hits mostly inhibitors. 3.4% of 340,000 active; note: potency is the fitted concentration of half-maximal effect; % is set by controls: 0 for no effect and ±100 for the full control effect
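1,000 cells/well; 4 h culture; + compound; + HCVcc-Cre (~0.5 moi); 44 h; luciferase substrate, RT 15 min; read 15 sec.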
Pf growth 48h – Primary qHTS for delayed death inhibitors of the malarial parasite plastid, 48 hour incubation; P. falciparum luciferase growth in erythrocytes, 48 h; Potency, µM (top dose mostly 28.7 µM), for inactives: at the top dose activity change, negative = inhibition, hits mostly inhibitors; 5.9% of 310,000 active; AID 504832, 2011; note: potency is the fitted concentration of half-maximal effect; % is set by controls: 0 for no effect and ±100 for the full control effect
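Luminescence readout; reporter = integrated firefly luciferase in P. falciparum. RBC culture at 2% hematocrit, 0.1% parasitemia final, 37 C/5% CO2; decreased signal taken as growth inhibition.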
* = called active by the depositor; ? = inconclusive; / = no result given. Unless noted, calls come from the whole dose curve; as a rule, active = well fitted curve in the direction sought with a large enough effect; inconclusive = small, poorly fitted or top-dose-only effect, or another doubt; inactive = no such curve, though single readings can be large; an effect the other way counts as inactive or inconclusive.

SMILES | Sm TGR block | HCMV inh | SARS PLP yeast | Pf growth 96h | HCV inhibitor | Pf growth 48h
COc1cc([C@H]2Oc3cc([C@H]4Oc5cc(O)cc(O)c5C(=O)[C@@H]4O)ccc3O[C@@H]2CO)ccc1O | -17% | -20 | 9% | ? | ? | ?
COc1ccccc1S(=O)(=O)Cc1ccc(C(=O)N2CCN(c3ccccn3)CC2)o1 | 28µM* | / | -1% | ? | -2% | ?
O=C(c1cc(-c2ccccc2)nc2ccccc12)N1CCN(c2ccccc2O)CC1 | -9% | / | -16% | 9.3µM* | ? | 15µM*
O=C(NCCc1csc(-c2cccc(F)c2)n1)c1cccs1 | 5% | -15 | / | / | / | /
CC1CCCN(CCOCCOc2ccc(Br)cc2Cl)C1 (stereo unspecified) | 7% | -64* | -17% | 14% | ? | ?
CC(C)CNc1ncnc2c1ncn2[C@H]1CN(Cc2ccc(-c3ccccc3)cc2)C[C@@H](CO)O1 | / | -73* | / | / | / | /
CC1(C)Cn2c(nnc2-c2cccc(O)c2)S1 | 0% | 3 | -1% | 12µM* | 3% | 44%
Cc1nn(-c2ccccc2)c(C)c1NC(=O)COc1cc(F)ccc1[N+](=O)[O-] | / | ? | -10% | / | ? | /
NC(N)=NC(N)=Nc1ccc(SC(F)(F)F)cc1 | 6% | -17 | 6% | 3.3µM* | 11µM* | 15µM*
Cn1c(NC(=O)c2ccccc2NC(=O)C(C)(C)C)nc2ccccc21 | -1% | -25 | -18% | ? | 7.1µM* | ?
Cc1ccc(N2C(=O)NC(=O)/C(=C\C=C\c3ccco3)C2=O)cc1C | 25µM* | -102* | -7% | 9% | ? | 11%
Cc1ccc(Nc2nc(C(=O)NCc3ccco3)cs2)cc1 | -17% | 26 | -12% | ? | ? | ?
NC1=NCC2c3ccccc3Cc3ccccc3N12 (stereo unspecified) | / | / | / | 6.7µM* | / | ?
COc1ccc(CCNC(=O)C(=O)NCC2OCCN2S(=O)(=O)c2ccc(OC)c(OC)c2)cc1OC (stereo unspecified) | 5% | 13 | 4% | ? | ? | 0%
COc1cccc(/C=N/Nc2ncnc3scc(-c4ccccc4)c23)c1O | -8% | -100* | ? | 2.3µM* | ? | 2.9µM*
COc1cc(CN(C)Cc2ccccc2)cc(OC)c1O | 11µM* | 16 | 6% | / | 12% | 1%
O=C(Cn1cnc2onc(-c3ccc(F)cc3)c2c1=O)N1CCN(c2ccc(F)cc2)CC1 | 8% | -29 | / | / | / | /
COCCNC(=S)Nc1cccc2cnccc12 | ? | -35 | 0% | 0% | ? | 20%
Nc1sc2c(c1C(=O)NCCc1ccccc1)CCC2 | / | 1 | 0% | -11% | -2% | 13µM*
O=C(N/N=C/c1cc2c(c([N+](=O)[O-])c1)OCO2)c1ccncc1 | -20% | 3 | 1% | 2.3µM* | -8% | 75%
O=C1Nc2ccccc2/C1=N\c1sc2c(c1C(=O)Nc1ccccc1)CCCC2 | 1% | 36 | -51% | 2.3µM* | 1% | 7.4µM*
Cc1ccc(F)cc1C(=O)N1CCCCC1c1cc(C(=O)Nc2cccc(C#N)c2)no1 (stereo unspecified) | / | -18 | / | / | / | /
CC(=O)Nc1ccc(OCC=C(Cl)Cl)cc1 | 1% | -9 | -9% | 2% | -12% | -24%
O=[N+]([O-])c1cc(S(=O)(=O)C(F)(F)F)ccc1Sc1nc2ccccc2[nH]1 | 28µM* | -103* | -23% | / | ? | 15µM*

Screening results (PubChem)
